In the supplement of paper PMC6555819:

What was measured:
Assay in all cases: PBM binding z-score (relative to random genomic background probes); higher = stronger binding; sequences stand for … in GC…GCGATTGACAGCGTAGAATGAAGG
[1] = tested on: FXR:RXRa (NR concentration 270 nM, RXRa partner concentration 90 nM)
How it was run: (§1)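 On custom Agilent 4×180K arrays, double-stranded probes with 34-nt variable regions carried direct-repeat seeds, single-nucleotide variants, half-site ablations or random human genomic background. Ligand-free nuclear receptor dimers were applied for 1 h, and binding was read with antibodies against each partner (one per run). Binding z-scores come from regression-normalized fluorescence, with the random background probes as reference.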

[2] = tested on: LXRa:RXRa (NR concentration 270 nM, RXRa partner concentration 90 nM)
How it was run: as §1

[3] = tested on: LXRa homodimer (NR concentration 270 nM)
How it was run: as §1

[4] = tested on: LXRb:RXRa (NR concentration 270 nM, RXRa partner concentration 90 nM)
How it was run: as §1

[5] = tested on: LXRb homodimer (NR concentration 270 nM)
How it was run: as §1

[6] = tested on: PPARa:RXRa (NR concentration 270 nM, RXRa partner concentration 90 nM)
How it was run: as §1

[7] = tested on: PPARg:RXRa (NR concentration 180 nM, RXRa partner concentration 90 nM)
How it was run: as §1

[8] = tested on: PPARg:RXRa 270nM:90nM, anti-RXR (NR concentration 270 nM, RXRa partner concentration 90 nM)
How it was run: as §1

[9] = tested on: PPARg:RXRa 30nM:10nM, anti-RXR (NR concentration 30 nM, RXRa partner concentration 10 nM)
How it was run: as §1

[10] = tested on: PPARg:RXRa 90nM:30nM, anti-RXR (NR concentration 90 nM, RXRa partner concentration 30 nM)
How it was run: as §1

Sequence | PBM binding z-score [1] | PBM binding z-score [2] | PBM binding z-score [3] | PBM binding z-score [4] | PBM binding z-score [5] | PBM binding z-score [6] | PBM binding z-score [7] | PBM binding z-score [8] | PBM binding z-score [9] | PBM binding z-score [10]
CCTTACGGGTCACGAGGCTATAGCACGACGAGCG | 6.52 | 3.97 | 0.0117 | 3.26 | -0.222 | 5.83 | 6.52 | 5.91 | 2.64 | 4.4
AGAACGAGGGCAATGACTTGATAGCACGGGTGGC | 0.827 | 0.481 | -0.243 | -0.0938 | -0.458 | 1.43 | 1.71 | 0.813 | 0.00433 | 0.55
GCGACTGTGGCAAAGCAGGTTACCATAAGGTTGG | -0.28 | -0.311 | -0.53 | -0.511 | -1.38 | 0.3 | 0.331 | -0.377 | -0.529 | -0.508
GCTGCTAGGTCAACTGATGGTCAGGTAAAGCTCG | 4.16 | 2.9 | 0.318 | 2.37 | 0.0406 | 3.7 | 2.95 | 3.33 | 0.765 | 1.9
GCTAGCAGGCCTTTTGGGTCACTCAATGACGGGC | 0.126 | -0.171 | -0.408 | 0.187 | -1.11 | 0.992 | 0.209 | 0.00506 | -0.68 | -0.138
CCACGGAGGACAACAGGAGGTCAGAGCTGCCAGA | 1.09 | 2.38 | 2.44 | 1.7 | -0.198 | 2.21 | 0.672 | 0.164 | -0.705 | -0.441
ATCTCTAGGGAACCAAGTTCAGTGAATGCCGAAC | -0.221 | 0.011 | 0.471 | 0.284 | 0.239 | 0.00792 | -0.0553 | 0.046 | 0.00419 | 0.0789
GATACAGGGTCACCTAGAGGCCAGAGTATGGAAA | 6.92 | 4.72 | -0.102 | 3.99 | -0.035 | 5.79 | 6.93 | 6.02 | 2.71 | 4.91
TAGCCTCGGTCATGGGCCAGTATACCACGCGAAC | 0.333 | 0.687 | 0.0533 | -0.073 | -0.572 | 0.143 | 0.374 | 0.188 | -0.674 | -0.0831
TTACCAAGGTGATCTGAGGTCGTTGATCCAACTC | 1.9 | 3.07 | 0.554 | 1.78 | -0.164 | 1.78 | 0.169 | 0.846 | 0.216 | 0.651
TCGAGTAGGTTAGGGGCATTTAGAATGGCGTCGA | 0.425 | 0.611 | -0.123 | 0.871 | 0.134 | 1.37 | 0.729 | 2.07 | 1.37 | 1.68
ATATGTAGGTTACATCCGGGTCATTAAGGCTATG | 2.39 | 4.11 | 1.5 | 3.09 | 0.566 | 4.35 | 6.02 | 5.08 | 2.66 | 4.28
ATACCATGGTGATCGTGAGGTCGTTGATACTAAC | 0.952 | 0.604 | 0.284 | 1.08 | -0.16 | 0.884 | 0.301 | -0.0472 | 0.115 | 0.0761
TCTCGGAGGACACGAAGATCAGAGCTTTCCAGAG | 0.203 | -0.201 | -0.688 | -0.685 | -1.08 | 0.0727 | 0.181 | 0.96 | 2.25 | 1.67
TCTAGTTGGTCACGGAGGTCAAACACGACGGGTA | 4.19 | 4.67 | 4.58 | 4.25 | 1.38 | 4.39 | 3.25 | 4.13 | 3.76 | 4.08
TCATATAGGTAAACCGGTGAAAGTCCGTAAGTTA | 0.407 | 0.533 | 0.147 | 0.517 | -0.352 | 1.68 | 1.17 | 2.72 | 3.49 | 2.97
GCTTACGGGTCAAAGGTTATATCATGAATAGAAT | 7.77 | 6.12 | 1.25 | 5.78 | 1.03 | 6.94 | 11.4 | 9.51 | 10.9 | 11.1
TCTTGTAGATCAACAGGAGGTTAAGACAGATCGA | 0.088 | 1.15 | -0.145 | 0.737 | -0.342 | 1.3 | 0.205 | 1.36 | 2.4 | 2.07

Sequence | PBM binding z-score [1] | PBM binding z-score [2] | PBM binding z-score [3] | PBM binding z-score [4] | PBM binding z-score [5] | PBM binding z-score [6] | PBM binding z-score [7] | PBM binding z-score [8] | PBM binding z-score [9] | PBM binding z-score [10]
CAAACTAGATCAAGGTCAAAGTCGGTTTGTGCCA | 4.53 | 4.46 | 3.64 | 3.65 | 0.973 | 4.54 | 3.63 | 3.99 | 1.31 | 2.91
ATCAAAAGGTCGACGAGGTGAGTATACACCGTTT | 4.64 | 3.46 | 0.265 | 2.86 | 0.587 | 4.82 | 3.29 | 3.63 | 1.47 | 2.53
TTACCAAGGTGAAAGGCCGTTGATGCACGCCTTG | 0.494 | 0.431 | -0.517 | 0.397 | -0.951 | 2.49 | 3.77 | 4.98 | 2.95 | 4.9
TGTGCTAGGTCAACGATGGTCAGCTAATCTGCTA | 3.38 | 2.67 | -0.0277 | 1.54 | 0.116 | 3.1 | 2.68 | 2.4 | 0.195 | 1.68
TCTGCTAGGTCAACGATGGTCAGCCAATCTGCTA | 3.5 | 2.9 | -0.0342 | 1.57 | -0.0158 | 3.17 | 2.73 | 3.17 | 1.79 | 2.48
GCTGCTAGGTCAACTGATGATCAGCTAAAGCTCG | 3.88 | 2.96 | -0.334 | 2.02 | 0.0909 | 3.68 | 2.88 | 3.19 | 0.694 | 2.07
CCATACGGGTCACTCCAGGTTATAGCATCGGAGT | 4.55 | 7.37 | 1.79 | 5.15 | 0.265 | 4.18 | 3.46 | 3.28 | 1.27 | 2.68
TAGCCTAGGTCGGATCGGGCCAGTATACGCTATA | -0.358 | -0.506 | -0.432 | -0.741 | -0.754 | -0.324 | 0.0462 | -0.371 | -0.755 | -0.538
ATCTCCAGGTAAAAGTTCAGTGAATCCCGAGGAT | 1.06 | 1.58 | 1.65 | 1.15 | 0.946 | 3.5 | 5.76 | 6.62 | 6.15 | 7.28
CCTATTAGTTGACCATAAGGGCAAACGAAGCTCG | 1.04 | 0.336 | 0.545 | 0.644 | 0.599 | 0.695 | 0.426 | 0.45 | 0.0598 | 0.284
TAGCCTAGGTCAGATCGGGCCACTATACGCTATA | 2.45 | 1.34 | -0.308 | 0.919 | -0.028 | 1.65 | 0.925 | 0.87 | -0.128 | 0.49
TCTAATAGTTGAAGGGCAACCGACGAGTCCGTTT | 0.931 | 0.943 | 0.0231 | 0.595 | -0.0774 | 1.14 | 0.216 | 2.02 | 3.45 | 2.9
CACACTAGGTCACGAAAGGTCAAAGTCGAATGAC | 7.55 | 8.25 | 9.12 | 7.76 | 3.53 | 6.67 | 9.73 | 8.2 | 6.53 | 8.24
TCATATAGGTAAAGATGAAAGTCGAACGATATGA | 0.255 | 0.326 | -0.224 | 0.183 | -0.264 | 0.972 | 1.38 | 2.08 | 3.79 | 3.02
TAGCCTAGGTCATGCGGGCCGGTATAGTGTCGGC | 4.25 | 3.22 | 0.206 | 1.43 | -0.202 | 3.19 | 1.89 | 2.45 | 0.149 | 1.79
CGTCCAAGGTCAAAGGAGGTCAGTGAAGACAGAT | 7.79 | 7.44 | 4.18 | 5.88 | 1.51 | 6.08 | 5.84 | 5.46 | 2.75 | 4.81
CCAGACAGGTGAGAAGGTAACGCAGCCTCGATTA | -0.0305 | 0.0782 | -0.18 | 0.115 | -0.496 | 0.743 | 0.809 | 0.998 | -0.268 | 0.809
ATCGAAAGGTCGTGTGGTGAGTATACAGAAAGGC | 4.91 | 4.22 | 0.724 | 3.43 | 1.53 | 4.84 | 3.01 | 3.37 | 1.38 | 2.57
